# Measurements taken from PubChem BioAssay (NCATS).
# “And” between values parts separate entries of the source, which are not always exact repeats. Equal values may be shown once. Results filed as inconclusive are left out. Unmarked numbers belong to inactive results. The source made the active and inactive calls. Unless noted, calls follow the shape of the dose curve; as a rule, active = well fitted curve in either direction with a large enough effect (not every such curve was filed as active); inconclusive = small, poorly fitted or top-dose-only effect, or another doubt; inactive = flat fitted curve, though single readings scatter.
# Legend:
# [1] = AP1 Signaling Pathway (AID 357);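 also: ME-180 reporter cells stimulated with EGF at its EC50 level; % is scaled to controls: 0 for no effect and ±100 for the full control effect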
# Method in brief: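 First, ME-180 AP-1-bla cells were cultured overnight at 37 °C in low-serum Opti-MEM. Next, titrated compounds with EC50 EGF were incubated 5 hours. Finally, CCF4 was added for 2.5 hours and the 460/530 nm ratio recorded.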
# [2] = molecular target: Cytochrome P450 1A2 (Homo sapiens) (UniProt P05177); test: p450-cyp1a2 (AID 410; calls by dose curve; also: potency is read from the fitted curve at half-maximal effect;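 as to activity change, negative = inhibition: -100% = full effect of reference inhibitor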)
# Chain of Cytochrome P450 1A2 (Homo sapiens) (P05177 whole entry, looked up): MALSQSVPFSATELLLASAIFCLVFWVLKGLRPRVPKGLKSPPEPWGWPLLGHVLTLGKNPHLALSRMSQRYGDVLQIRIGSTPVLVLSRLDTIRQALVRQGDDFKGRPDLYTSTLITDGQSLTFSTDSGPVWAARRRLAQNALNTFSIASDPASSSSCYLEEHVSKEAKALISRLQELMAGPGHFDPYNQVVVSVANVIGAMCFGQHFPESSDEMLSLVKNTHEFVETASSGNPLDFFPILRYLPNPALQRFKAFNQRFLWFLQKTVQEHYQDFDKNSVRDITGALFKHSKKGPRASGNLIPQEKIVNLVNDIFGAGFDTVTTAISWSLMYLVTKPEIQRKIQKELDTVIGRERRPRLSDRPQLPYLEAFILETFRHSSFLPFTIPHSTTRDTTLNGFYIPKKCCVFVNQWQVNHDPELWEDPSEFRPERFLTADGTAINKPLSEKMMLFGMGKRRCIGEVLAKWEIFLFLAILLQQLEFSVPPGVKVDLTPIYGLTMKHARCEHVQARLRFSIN
# Method in brief: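 20nM CYP1A2 with 100uM Luciferin-ME (at Km) in 100mM KPO4; compound preincubated 10 min, NADPH regeneration added, 60 min at room temperature. Luciferin quantified by luminescence after detection reagent; normalized to 57 uM furafylline.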
# [3] = NFAT Signaling Pathway (AID 444); conditions: Jurkat NFAT-bla M1, carbachol, beta-lactamase ratio, 5 h;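 also: carbachol stimulus at about its EC50 of 1 µM final; % is scaled to controls: 0 for no effect and ±100 for the full control effect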
# Method in brief: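 Read-out: CCF4 FRET ratio (460 nm/530 nm) after 1 h RT dye loading, used for %activity and AC50 from titration series. Cells: Jurkat NFAT-β-lactamase/M1 line, treated with compound plus 1 uM carbachol for 5 h, 37 °C.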
# [4] = Cell Viability - BJ (AID 421; calls by dose curve;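 also: potency is read from the fitted curve at half-maximal effect; cells exposed to compound for 40 hours at 37 °C before readout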); conditions: BJ fibroblast viability, qHTS
# Method in brief: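 Quantitative HTS: ATP depletion in BJ cells after 40 hr compound exposure in complete culture medium, detected with CellTiter-Glo; AC50 from standard Hill fits.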
# [5] = Cell Viability - Hek293 (AID 427;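 active = compounds whose dose-response curve shows a full or clear partial loss of cell viability, called from curve shape rather than a numeric limit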;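 also: potency is read from the fitted curve at half-maximal effect; cells exposed to compound for 40 hours at 37 °C before reading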); conditions: qHTS
# Method in brief: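 AC50 values derive from Hill-modelled concentration-response of ATP-based luminescence, normalized between DMSO-only and 100 uM tamoxifen controls. Cells were exposed in complete culture medium for 40 hr at 37 °C before detection.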
# [6] = Cell Viability - HepG2 (AID 433; calls by dose curve;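 also: potency is read from the fitted curve at half-maximal effect; potency for ATP loss meaning cytotoxicity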); conditions: qHTS
# Method in brief: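 ATP luminescence (CellTiter-Glo) after 40 h compound exposure, 37 °C, HepG2, 1500 cells/well, complete medium. Normalized: DMSO = basal, 100 uM tamoxifen = 100% inhibition. AC50 via standard Hill equation.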
# [7] = Cell Viability - MRC5 (AID 434; calls by dose curve;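 also: potency is read from the fitted curve at half-maximal effect; potency reflects cytotoxicity seen as loss of intracellular ATP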); conditions: MRC5 lung fibroblast viability, qHTS
# Method in brief: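 qHTS cytotoxicity in human lung fibroblast MRC5 cells; 40 hr treatment, 37 °C; cellular ATP by luciferase luminescence; DMSO = 0%, 100 uM tamoxifen = 100% inhibition; Hill-fit AC50.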
# [8] = Cell Viability - SK-N-SH (AID 435; calls by dose curve; also: potency is read from the fitted curve at half-maximal effect); conditions: SK-N-SH neuroblastoma cell viability qHTS
# Method in brief: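 CellTiter-Glo ATP luminescence, 20 min RT read; cells pre-plated 5 hr, compound 40 hr at 37 °C, 1500 cells/well, complete medium. Normalized DMSO = 0, 100 uM tamoxifen = 100% inhibition; Hill-fit AC50.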
# [9] = Cell Viability - Jurkat (AID 426;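 active = dose-dependent loss of cell ATP signal giving a full or clear fitted curve, ranked by lower potency value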;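 also: potency is read from the fitted curve at half-maximal effect; cells exposed to compound for 40 hours at 37 °C before ATP read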); conditions: qHTS
# Method in brief: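 Jurkat (Clone E6-1) cells, 5000/well in complete medium, exposed to compounds for 40 hr at 37C; intracellular ATP measured by CellTiter-Glo luminescence after 20 min at room temperature. AC50 from Hill fits.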
# [10] = at 17.2 µM (top of the series) unless noted
smiles,measurement,setting,value
CC(=O)OCC(=O)[C@H]1CC[C@H]2[C@@H]3CCC4=CC(=O)CC[C@]4(C)[C@H]3CC[C@]12C,outcome,[1],inactive
COc1cc(N)c(Cl)cc1C(=O)NC1CCN(Cc2ccccc2)CC1,outcome,[1],inactive
same,Potency,[2],12.6 µM (active)
same,"activity change, negative = inhibition",[3]; [10],-14.7%
O=c1[nH]c(=O)n([C@H]2C[C@H](O)[C@@H](CO)O2)cc1F,outcome,[1],inactive
CCN(CC)CCNC(=O)c1cc(Br)c(N)cc1OC,outcome,[1],inactive
same,Potency,[2],10 µM (active)
CC(C)(C)NC[C@H](O)COc1cccc2c1CCCC2=O,outcome,[1],inactive
same,Potency,[2],inactive
same,"activity change, negative = inhibition",[3]; [10],-6.3% and -2.31%
COc1cc(C(=O)NCc2ccc(OCCN(C)C)cc2)cc(OC)c1OC,outcome,[1],inactive
same,Potency,[2],inactive
same,"activity change, negative = inhibition",[3]; [10],-15.8%
CN1CCC(OC(c2ccccc2)c2ccccc2)CC1,outcome,[1],inactive
COc1cc([C@H]2Oc3cc([C@H]4Oc5cc(O)cc(O)c5C(=O)[C@@H]4O)ccc3O[C@@H]2CO)ccc1O,Potency,[4],> 92 µM
same,Potency,[5],> 92 µM
same,Potency,[6],> 92 µM
same,Potency,[7],> 92 µM
same,Potency,[8],> 92 µM
CC[N+](C)(CC)CCOC(=O)C(O)(c1ccccc1)C1CCCCC1 (stereo unspecified),outcome,[1],inactive
same,"activity change, negative = inhibition",[3]; [10],-95.5% (active)
Oc1ccc(Cl)cc1Cc1cc(Cl)ccc1O,Potency,[5],37.4 µM (active)
same,Potency,[6],40.6 µM (active)
O=C(O)CCC(=O)Nc1ccc(S(=O)(=O)Nc2nccs2)cc1,outcome,[1],inactive
same,"activity change, negative = inhibition",[3]; [10],4.24% and -25.1%
O=C(O)CCNC(=O)c1ccccc1,outcome,[1],inactive
same,"activity change, negative = inhibition",[3]; [10],3.54%
CC[C@H](c1ccc(O)cc1)[C@@H](CC)c1ccc(O)cc1,Potency,[2],12.6 µM (active)
CNCCc1ccccn1,Potency,[2],inactive
same,"activity change, negative = inhibition",[3]; [10],-6.53%
C=C[C@H]1CN2CC[C@H]1C[C@@H]2[C@@H](O)c1ccnc2ccc(OC)cc12,Potency,[4],> 92 µM
same,Potency,[5],> 92 µM
same,Potency,[6],> 92 µM
same,Potency,[7],> 92 µM
same,Potency,[8],> 92 µM
CCOC(=O)Nc1ccc2c(c1)N(C(=O)CCN1CCOCC1)c1ccccc1S2,Potency,[2],inactive
O=C(O)c1ccc(S(=O)(=O)N(Cl)Cl)cc1,Potency,[4],> 92 µM
same,Potency,[5],> 92 µM
same,Potency,[6],> 92 µM
same,Potency,[7],> 92 µM
same,Potency,[8],> 92 µM
CC(O)Cn1cnc2c1c(=O)n(C)c(=O)n2C (stereo unspecified),outcome,[1],inactive
same,"activity change, negative = inhibition",[3]; [10],10.8%
COc1cc(C)nc(-n2nc(C)cc2OC)n1,outcome,[1],inactive
same,"activity change, negative = inhibition",[3]; [10],-6.98%
Oc1c(Cl)cc(Cl)c(Cl)c1Cc1c(O)c(Cl)cc(Cl)c1Cl,Potency,[4],0.536 µM
same,Potency,[6],10.7 µM (active)
CC(=O)O[C@]1(C(C)=O)CC[C@H]2[C@@H]3C=C(C)C4=CC(=O)CC[C@]4(C)[C@H]3CC[C@@]21C,outcome,[1],inactive
same,"activity change, negative = inhibition",[3]; [10],-25.3%
CN(C)CCOC(=O)C(c1ccccc1)C1(O)CCCC1 (stereo unspecified),outcome,[1],inactive
same,"activity change, negative = inhibition",[3]; [10],-76.1% (active)
OC[C@H]1O[C@@H]2O[C@H]3[C@H](O)[C@@H](O)[C@@H](O[C@H]4[C@H](O)[C@@H](O)[C@@H](O[C@H]5[C@H](O)[C@@H](O)[C@@H](O[C@H]6[C@H](O)[C@@H](O)[C@@H](O[C@H]7[C@H](O)[C@@H](O)[C@@H](O[C@H]8[C@H](O)[C@@H](O)[C@@H](O[C@H]1[C@H](O)[C@H]2O)O[C@@H]8CO)O[C@@H]7CO)O[C@@H]6CO)O[C@@H]5CO)O[C@@H]4CO)O[C@@H]3CO,Potency,[4],> 92 µM
same,Potency,[9],> 92 µM
same,Potency,[5],> 92 µM
same,Potency,[6],> 92 µM
same,Potency,[7],> 92 µM
same,Potency,[8],> 92 µM
CN=C(N)NCCC[C@H](N)C(=O)O,outcome,[1],inactive
same,"activity change, negative = inhibition",[3]; [10],-7.03% [at 38 µM]
C[N+]12CCC(CC1)C(OC(=O)C(O)(c1ccccc1)c1ccccc1)C2 (stereo unspecified),outcome,[1],inactive
same,"activity change, negative = inhibition",[3]; [10],-83.7% (active)
CC(C)(C)NC[C@H](O)COc1nsnc1N1CCOCC1,outcome,[1],inactive
same,"activity change, negative = inhibition",[3]; at 17.2 µM (top of the series),1.16% and 3.92%
same,"activity change, negative = inhibition",[3]; at 38 µM (top of the series),-1.27%
C/C=C/c1ccc(O)c(OC)c1,Potency,[4],> 92 µM
same,Potency,[9],> 92 µM
same,Potency,[5],> 92 µM
same,Potency,[6],> 92 µM
same,Potency,[7],> 92 µM
same,Potency,[8],> 92 µM
CCCCC(CC)COC(=O)c1ccc(N(C)C)cc1 (stereo unspecified),Potency,[4],> 92 µM
same,Potency,[9],> 92 µM
same,Potency,[5],> 92 µM
same,Potency,[6],> 92 µM
same,Potency,[7],> 92 µM
same,Potency,[8],> 92 µM
CCCCN1C[C@H](O)[C@@H](O)[C@H](O)[C@H]1CO,outcome,[1],inactive
same,"activity change, negative = inhibition",[3]; [10],14.7%
CCCCc1cc2ccccc2c(OCCN(C)C)n1,Potency,[2],0.0794 µM (active)
O=C(c1ccc(F)cc1)C1CCN(CCn2c(=S)[nH]c3ccccc3c2=O)CC1,Potency,[2],15.8 µM (active)
CC(C)(C)NCC(O)COc1cccc2c1C[C@H](O)[C@H](O)C2 (stereo partly specified),outcome,[1],inactive
same,"activity change, negative = inhibition",[3]; [10],1.44%
COc1cc(NS(=O)(=O)c2ccc(N)cc2)ncn1,outcome,[1],inactive
same,"activity change, negative = inhibition",[3]; [10],-5.57% and -24.6% and -2.19%
NCCNc1cccc2ccccc12,Potency,[4],> 92 µM
same,Potency,[6],> 92 µM
same,Potency,[7],> 92 µM
same,Potency,[8],> 92 µM
CCOc1ccccc1C(N)=O,Potency,[4],> 92 µM
same,Potency,[9],> 92 µM
same,Potency,[5],> 92 µM
same,Potency,[6],> 92 µM
same,Potency,[7],> 92 µM
same,Potency,[8],> 92 µM
CC(=O)OC[C@H]1O[C@@H](n2ncc(=O)[nH]c2=O)[C@H](OC(C)=O)[C@@H]1OC(C)=O,outcome,[1],inactive
same,"activity change, negative = inhibition",[3]; [10],-22.9%
